Test results: paper PMC7862700, “An all-to-all approach to the identification of sequence-specific readers for epigenetic DNA modifications on cytosine”

Experiments:
Experiment in all cases: DAPPL (digital affinity profiling via proximity ligation, sequencing); 10 mM Tris-HCl pH 7.5, 50 mM NaCl, 1 mM DTT, 4% glycerol, room temperature, 30 min; GST-TFs on glutathione beads, 16-mer random dsDNA library, 0.1% formaldehyde crosslink after washing; high values mean tight binding
FLI1 = molecular target: T1, FLI1 (Homo sapiens, UniProt Q01543 1-452); details: protein: recombinant; tags: N-terminal GST; dsDNA, one strand shown
T1 sequence: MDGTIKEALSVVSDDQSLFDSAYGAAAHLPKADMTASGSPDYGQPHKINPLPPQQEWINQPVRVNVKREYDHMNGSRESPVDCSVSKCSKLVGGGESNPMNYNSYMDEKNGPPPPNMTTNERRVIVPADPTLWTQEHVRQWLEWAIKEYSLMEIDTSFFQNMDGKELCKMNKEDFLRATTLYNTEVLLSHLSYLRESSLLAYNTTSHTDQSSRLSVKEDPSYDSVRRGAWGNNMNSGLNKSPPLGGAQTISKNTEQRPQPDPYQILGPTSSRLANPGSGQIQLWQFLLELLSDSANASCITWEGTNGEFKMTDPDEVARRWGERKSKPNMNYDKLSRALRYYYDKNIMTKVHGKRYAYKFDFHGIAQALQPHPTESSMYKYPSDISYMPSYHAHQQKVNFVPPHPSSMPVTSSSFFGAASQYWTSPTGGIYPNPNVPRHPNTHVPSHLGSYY
Summary of the method: (§1)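 Each value of binding signal is a hexamer's read frequency for a factor divided by the same hexamer's frequency in the tag-only sample. Barcoded, bead-captured GST fusions of human transcription factors made in yeast were pooled with that sample and incubated with 200 nmole of a random double-stranded 16-mer DNA library in Tris/NaCl/DTT/glycerol buffer at room temperature for 30 min. Washing, 0.1% formaldehyde crosslinking, proximity ligation, PCR and Illumina NextSeq500 sequencing followed.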

ELK1 = molecular target: T2, ELK1 (Homo sapiens, UniProt P19419 1-428); details: protein: recombinant; tags: N-terminal GST; dsDNA, one strand shown
T2 sequence: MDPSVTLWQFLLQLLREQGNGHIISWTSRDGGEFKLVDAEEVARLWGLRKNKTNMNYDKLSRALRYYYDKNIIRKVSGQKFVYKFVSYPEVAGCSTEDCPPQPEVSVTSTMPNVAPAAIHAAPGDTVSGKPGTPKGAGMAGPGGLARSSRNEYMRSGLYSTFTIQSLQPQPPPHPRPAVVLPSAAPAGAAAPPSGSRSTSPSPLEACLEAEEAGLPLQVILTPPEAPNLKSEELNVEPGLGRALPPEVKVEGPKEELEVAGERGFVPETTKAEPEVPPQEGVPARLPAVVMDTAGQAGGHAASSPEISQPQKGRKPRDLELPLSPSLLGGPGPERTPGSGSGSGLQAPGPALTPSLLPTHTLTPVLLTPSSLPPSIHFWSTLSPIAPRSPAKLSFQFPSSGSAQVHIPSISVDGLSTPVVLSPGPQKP
Summary of the method: as §1

GABPA = molecular target: T3, GABPA (Homo sapiens, UniProt Q06546 1-454); details: protein: recombinant; tags: N-terminal GST; dsDNA, one strand shown
T3 sequence: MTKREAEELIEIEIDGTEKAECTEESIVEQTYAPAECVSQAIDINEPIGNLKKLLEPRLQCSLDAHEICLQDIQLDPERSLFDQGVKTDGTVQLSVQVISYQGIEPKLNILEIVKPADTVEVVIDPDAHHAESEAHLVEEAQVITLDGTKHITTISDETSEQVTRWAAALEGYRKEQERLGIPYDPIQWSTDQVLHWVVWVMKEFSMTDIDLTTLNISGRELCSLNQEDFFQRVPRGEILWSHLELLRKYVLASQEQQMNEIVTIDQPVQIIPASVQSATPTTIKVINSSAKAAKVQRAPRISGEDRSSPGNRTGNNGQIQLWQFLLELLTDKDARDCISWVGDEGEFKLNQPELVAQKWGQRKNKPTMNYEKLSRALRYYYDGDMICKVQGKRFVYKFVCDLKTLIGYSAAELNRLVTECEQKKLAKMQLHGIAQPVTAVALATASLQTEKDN
Summary of the method: as §1

ERG = molecular target: T4, ERG (Homo sapiens, UniProt P11308 1-479); details: protein: recombinant; tags: N-terminal GST; dsDNA, one strand shown
T4 sequence: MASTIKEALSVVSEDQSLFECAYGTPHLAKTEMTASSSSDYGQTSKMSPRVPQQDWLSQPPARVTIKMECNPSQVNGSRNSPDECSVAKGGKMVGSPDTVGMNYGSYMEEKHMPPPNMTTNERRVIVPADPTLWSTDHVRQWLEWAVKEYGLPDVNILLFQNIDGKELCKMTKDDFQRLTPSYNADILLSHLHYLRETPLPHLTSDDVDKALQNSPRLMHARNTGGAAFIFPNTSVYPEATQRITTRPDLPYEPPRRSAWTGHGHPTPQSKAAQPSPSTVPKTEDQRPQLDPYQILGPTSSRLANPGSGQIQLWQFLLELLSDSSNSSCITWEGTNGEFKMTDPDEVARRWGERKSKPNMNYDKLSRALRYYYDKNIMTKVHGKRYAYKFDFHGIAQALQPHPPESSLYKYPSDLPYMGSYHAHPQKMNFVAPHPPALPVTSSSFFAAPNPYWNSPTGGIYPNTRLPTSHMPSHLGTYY
Summary of the method: as §1

ELF1 = ELF1 (Homo sapiens, UniProt P32519 1-619); details: protein: recombinant; tags: N-terminal GST; dsDNA, one strand shown
Summary of the method: as §1

EHF = molecular target: T5, EHF (Homo sapiens, UniProt Q9NZC4 1-300); details: protein: recombinant; tags: N-terminal GST; dsDNA, one strand shown
T5 sequence: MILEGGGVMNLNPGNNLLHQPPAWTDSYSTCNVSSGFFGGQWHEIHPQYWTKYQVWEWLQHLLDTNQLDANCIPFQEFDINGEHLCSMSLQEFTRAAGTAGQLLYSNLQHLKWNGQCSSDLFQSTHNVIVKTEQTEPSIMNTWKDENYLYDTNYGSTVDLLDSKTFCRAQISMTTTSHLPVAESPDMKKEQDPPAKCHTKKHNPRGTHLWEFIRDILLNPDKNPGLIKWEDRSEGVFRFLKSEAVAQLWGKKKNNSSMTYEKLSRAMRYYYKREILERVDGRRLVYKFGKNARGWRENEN
Summary of the method: as §1

SPI1 = SPI1 (Homo sapiens, UniProt P17947 1-270); details: protein: recombinant; tags: N-terminal GST; dsDNA, one strand shown
Summary of the method: as §1

SPIB = SPIB (Homo sapiens, UniProt Q01892 1-262); details: protein: recombinant; tags: N-terminal GST; dsDNA, one strand shown
Summary of the method: as §1

ELK3 = molecular target: T6, ELK3 (Homo sapiens, UniProt P41970 1-407); details: protein: recombinant; tags: N-terminal GST; dsDNA, one strand shown
T6 sequence: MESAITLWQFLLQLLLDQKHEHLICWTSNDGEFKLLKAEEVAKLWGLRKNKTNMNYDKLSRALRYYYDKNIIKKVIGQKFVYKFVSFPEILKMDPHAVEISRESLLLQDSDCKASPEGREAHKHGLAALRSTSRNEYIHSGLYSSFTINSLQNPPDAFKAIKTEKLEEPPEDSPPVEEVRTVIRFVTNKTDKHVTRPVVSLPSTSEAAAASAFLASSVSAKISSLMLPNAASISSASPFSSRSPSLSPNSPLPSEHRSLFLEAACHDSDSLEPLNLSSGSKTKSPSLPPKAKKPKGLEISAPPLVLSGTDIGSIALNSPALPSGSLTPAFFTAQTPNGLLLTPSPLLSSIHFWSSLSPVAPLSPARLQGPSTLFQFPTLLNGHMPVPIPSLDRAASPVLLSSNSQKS
Summary of the method: as §1

FEV = molecular target: T7, FEV (Homo sapiens, UniProt Q99581 1-238); details: protein: recombinant; tags: N-terminal GST; dsDNA, one strand shown
T7 sequence: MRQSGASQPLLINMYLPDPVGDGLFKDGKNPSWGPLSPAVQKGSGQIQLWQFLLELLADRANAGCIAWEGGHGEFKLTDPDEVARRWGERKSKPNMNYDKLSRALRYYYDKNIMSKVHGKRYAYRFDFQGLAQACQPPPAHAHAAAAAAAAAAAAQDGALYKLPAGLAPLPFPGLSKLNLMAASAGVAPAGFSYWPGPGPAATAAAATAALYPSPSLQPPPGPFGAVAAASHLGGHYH
Summary of the method: as §1

ETV5 = ETV5 (Homo sapiens, UniProt P41161 1-510); details: protein: recombinant; tags: N-terminal GST; dsDNA, one strand shown
Summary of the method: as §1

HSF1 = HSF1 (Homo sapiens, UniProt Q00613 1-529); details: protein: recombinant; tags: N-terminal GST; chain copies: 3; dsDNA, one strand shown
Summary of the method: as §1

SPIC = molecular target: T8, SPIC (Homo sapiens, UniProt Q8N5J4 1-248); details: protein: recombinant; tags: N-terminal GST; dsDNA, one strand shown
T8 sequence: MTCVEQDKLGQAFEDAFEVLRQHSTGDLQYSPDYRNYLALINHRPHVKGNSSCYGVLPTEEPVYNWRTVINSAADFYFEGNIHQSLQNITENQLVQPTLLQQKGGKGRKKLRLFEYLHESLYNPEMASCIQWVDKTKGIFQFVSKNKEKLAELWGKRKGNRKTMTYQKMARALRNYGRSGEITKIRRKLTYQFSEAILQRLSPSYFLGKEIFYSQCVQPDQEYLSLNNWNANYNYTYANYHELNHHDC
Summary of the method: as §1

ELF4 = ELF4 (Homo sapiens, UniProt Q99607 1-663); details: protein: recombinant; tags: N-terminal GST; dsDNA, one strand shown
Summary of the method: as §1

ELK4 = molecular target: T9, ELK4 (Homo sapiens, UniProt P28324-2 1-405); details: protein: recombinant; tags: N-terminal GST; dsDNA, one strand shown
T9 sequence: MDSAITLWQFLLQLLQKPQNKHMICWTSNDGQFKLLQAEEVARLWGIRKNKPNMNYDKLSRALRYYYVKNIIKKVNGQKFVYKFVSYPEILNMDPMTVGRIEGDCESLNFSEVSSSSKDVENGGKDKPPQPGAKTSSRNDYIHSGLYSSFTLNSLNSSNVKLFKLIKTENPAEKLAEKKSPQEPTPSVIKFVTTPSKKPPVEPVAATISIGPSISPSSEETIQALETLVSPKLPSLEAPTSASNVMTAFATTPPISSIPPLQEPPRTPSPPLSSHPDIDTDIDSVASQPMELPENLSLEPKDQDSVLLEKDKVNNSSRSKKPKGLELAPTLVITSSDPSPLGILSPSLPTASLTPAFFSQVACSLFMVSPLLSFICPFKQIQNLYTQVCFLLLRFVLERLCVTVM
Summary of the method: as §1

ETV2 = molecular target: T10, ETV2 (Homo sapiens, UniProt O00321 1-342); details: protein: recombinant; tags: N-terminal GST; dsDNA, one strand shown
T10 sequence: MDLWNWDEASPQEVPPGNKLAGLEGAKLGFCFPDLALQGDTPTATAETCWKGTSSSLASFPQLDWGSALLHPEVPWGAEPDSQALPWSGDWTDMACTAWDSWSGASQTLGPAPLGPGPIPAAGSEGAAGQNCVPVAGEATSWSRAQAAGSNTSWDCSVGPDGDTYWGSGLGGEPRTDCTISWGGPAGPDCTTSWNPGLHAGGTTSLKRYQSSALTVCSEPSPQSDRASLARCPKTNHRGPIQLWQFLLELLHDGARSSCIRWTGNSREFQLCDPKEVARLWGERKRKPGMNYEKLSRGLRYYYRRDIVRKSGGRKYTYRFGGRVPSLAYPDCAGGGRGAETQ
Summary of the method: as §1

ELF3 = molecular target: T11, ELF3 (Homo sapiens, UniProt P78545 1-371); details: protein: recombinant; tags: N-terminal GST; dsDNA, one strand shown
T11 sequence: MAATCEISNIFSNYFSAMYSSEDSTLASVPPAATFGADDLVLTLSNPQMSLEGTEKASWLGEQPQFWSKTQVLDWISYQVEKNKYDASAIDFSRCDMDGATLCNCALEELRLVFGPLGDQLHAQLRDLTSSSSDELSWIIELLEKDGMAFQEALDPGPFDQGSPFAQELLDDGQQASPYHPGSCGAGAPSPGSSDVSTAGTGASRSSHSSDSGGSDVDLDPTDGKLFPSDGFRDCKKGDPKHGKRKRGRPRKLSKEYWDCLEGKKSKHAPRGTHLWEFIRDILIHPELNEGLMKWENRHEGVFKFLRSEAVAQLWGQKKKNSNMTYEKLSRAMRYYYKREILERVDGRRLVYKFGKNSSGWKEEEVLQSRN
Summary of the method: as §1

ETV1 = ETV1 (Homo sapiens, UniProt P50549 1-477); details: protein: recombinant; tags: N-terminal GST; dsDNA, one strand shown
Summary of the method: as §1

Sequence of SPIB (Q01892 whole entry): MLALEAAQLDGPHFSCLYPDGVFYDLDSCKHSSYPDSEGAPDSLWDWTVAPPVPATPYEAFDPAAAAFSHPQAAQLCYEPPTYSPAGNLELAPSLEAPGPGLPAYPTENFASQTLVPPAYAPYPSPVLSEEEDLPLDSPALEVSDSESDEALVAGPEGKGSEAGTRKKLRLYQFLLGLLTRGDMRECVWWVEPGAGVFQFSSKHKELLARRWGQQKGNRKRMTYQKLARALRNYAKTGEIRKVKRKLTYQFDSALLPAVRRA
Sequence of ETV1 (P50549 whole entry): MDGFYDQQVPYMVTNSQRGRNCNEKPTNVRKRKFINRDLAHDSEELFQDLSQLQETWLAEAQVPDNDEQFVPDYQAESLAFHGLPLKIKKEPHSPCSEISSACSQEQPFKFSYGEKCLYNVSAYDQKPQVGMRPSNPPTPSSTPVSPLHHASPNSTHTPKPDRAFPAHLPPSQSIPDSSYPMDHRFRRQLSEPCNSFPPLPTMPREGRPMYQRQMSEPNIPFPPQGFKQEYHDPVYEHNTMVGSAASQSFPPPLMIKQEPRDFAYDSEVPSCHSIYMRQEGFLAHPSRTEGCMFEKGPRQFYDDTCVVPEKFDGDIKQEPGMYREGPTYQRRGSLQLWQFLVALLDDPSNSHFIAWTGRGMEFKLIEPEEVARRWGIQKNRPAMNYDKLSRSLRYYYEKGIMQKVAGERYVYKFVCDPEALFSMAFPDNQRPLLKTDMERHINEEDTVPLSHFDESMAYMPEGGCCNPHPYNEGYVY
Sequence of ELF1 (P32519 whole entry): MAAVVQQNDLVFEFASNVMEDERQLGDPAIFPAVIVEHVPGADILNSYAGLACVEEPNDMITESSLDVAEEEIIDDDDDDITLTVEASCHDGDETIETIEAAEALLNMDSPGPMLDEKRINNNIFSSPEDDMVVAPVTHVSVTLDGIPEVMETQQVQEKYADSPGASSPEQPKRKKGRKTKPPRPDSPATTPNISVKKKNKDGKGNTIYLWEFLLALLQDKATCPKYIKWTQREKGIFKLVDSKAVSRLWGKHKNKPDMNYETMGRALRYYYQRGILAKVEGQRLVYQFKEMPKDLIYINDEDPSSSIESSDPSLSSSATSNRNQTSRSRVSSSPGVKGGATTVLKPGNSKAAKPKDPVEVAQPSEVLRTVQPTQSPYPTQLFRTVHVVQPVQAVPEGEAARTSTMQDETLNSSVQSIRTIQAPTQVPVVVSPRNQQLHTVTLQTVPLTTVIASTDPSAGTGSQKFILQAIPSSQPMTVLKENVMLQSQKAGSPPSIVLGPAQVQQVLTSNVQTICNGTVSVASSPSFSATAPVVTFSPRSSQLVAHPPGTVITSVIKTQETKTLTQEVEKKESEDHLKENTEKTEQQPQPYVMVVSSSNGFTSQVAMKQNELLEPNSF
Sequence of ELF4 (Q99607 whole entry): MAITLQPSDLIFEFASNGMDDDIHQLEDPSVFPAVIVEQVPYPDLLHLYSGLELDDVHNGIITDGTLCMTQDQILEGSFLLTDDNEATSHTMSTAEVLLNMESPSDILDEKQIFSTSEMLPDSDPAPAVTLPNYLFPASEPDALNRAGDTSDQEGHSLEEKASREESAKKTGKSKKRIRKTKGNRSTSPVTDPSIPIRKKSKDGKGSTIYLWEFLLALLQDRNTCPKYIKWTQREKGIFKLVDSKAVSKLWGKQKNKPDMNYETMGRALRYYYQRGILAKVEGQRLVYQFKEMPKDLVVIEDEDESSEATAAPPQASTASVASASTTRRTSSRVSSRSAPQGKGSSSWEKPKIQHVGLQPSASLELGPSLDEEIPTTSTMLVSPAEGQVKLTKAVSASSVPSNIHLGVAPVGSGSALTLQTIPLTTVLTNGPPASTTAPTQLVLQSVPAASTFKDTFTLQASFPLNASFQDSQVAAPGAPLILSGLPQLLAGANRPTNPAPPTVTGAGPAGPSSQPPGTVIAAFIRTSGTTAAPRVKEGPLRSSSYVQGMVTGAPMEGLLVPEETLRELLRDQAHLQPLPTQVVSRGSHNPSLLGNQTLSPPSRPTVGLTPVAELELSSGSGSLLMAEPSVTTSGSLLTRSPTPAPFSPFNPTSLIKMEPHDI
Sequence of HSF1 (Q00613 whole entry): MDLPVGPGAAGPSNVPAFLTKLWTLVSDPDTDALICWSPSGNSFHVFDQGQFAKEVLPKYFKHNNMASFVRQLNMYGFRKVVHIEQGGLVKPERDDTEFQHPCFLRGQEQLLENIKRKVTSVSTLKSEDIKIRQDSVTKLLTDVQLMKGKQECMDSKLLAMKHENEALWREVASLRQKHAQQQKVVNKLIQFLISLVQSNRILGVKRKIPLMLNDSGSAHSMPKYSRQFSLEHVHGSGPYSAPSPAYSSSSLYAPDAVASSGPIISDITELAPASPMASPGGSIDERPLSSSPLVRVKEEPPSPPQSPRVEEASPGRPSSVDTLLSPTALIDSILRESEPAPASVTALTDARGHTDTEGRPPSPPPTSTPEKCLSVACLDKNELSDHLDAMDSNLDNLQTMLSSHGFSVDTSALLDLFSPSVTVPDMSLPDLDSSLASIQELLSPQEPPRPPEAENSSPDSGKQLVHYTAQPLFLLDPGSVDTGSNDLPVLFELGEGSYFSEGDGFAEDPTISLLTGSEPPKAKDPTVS
Sequence of ETV5 (P41161 whole entry): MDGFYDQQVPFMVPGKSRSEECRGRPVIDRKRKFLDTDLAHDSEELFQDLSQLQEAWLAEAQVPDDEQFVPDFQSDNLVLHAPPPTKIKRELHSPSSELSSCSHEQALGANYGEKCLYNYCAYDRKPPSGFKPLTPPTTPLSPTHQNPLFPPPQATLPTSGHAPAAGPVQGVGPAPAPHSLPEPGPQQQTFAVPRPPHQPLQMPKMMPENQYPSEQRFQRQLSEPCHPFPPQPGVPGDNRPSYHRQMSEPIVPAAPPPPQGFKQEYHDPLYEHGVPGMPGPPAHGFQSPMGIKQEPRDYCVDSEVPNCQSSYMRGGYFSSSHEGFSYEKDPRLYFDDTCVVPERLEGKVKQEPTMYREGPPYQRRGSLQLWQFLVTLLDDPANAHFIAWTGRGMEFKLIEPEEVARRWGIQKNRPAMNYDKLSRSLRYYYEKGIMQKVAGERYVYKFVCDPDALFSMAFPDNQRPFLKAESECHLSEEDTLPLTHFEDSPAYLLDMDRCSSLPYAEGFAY

## ACGGAA
FLI1
  binding signal: 1.66 fold enrichment (6-mer frequency, TF over GST control)
ELK1
  binding signal: 1.69 fold enrichment (6-mer frequency, TF over GST control)
GABPA
  binding signal: 1.58 fold enrichment (6-mer frequency, TF over GST control)
ERG
  binding signal: 1.93 fold enrichment (6-mer frequency, TF over GST control)
ELF1
  binding signal: 1.62 fold enrichment (6-mer frequency, TF over GST control)
EHF
  binding signal: 2 fold enrichment (6-mer frequency, TF over GST control)
SPI1
  binding signal: 2.02 fold enrichment (6-mer frequency, TF over GST control)
SPIB
  binding signal: 1.93 fold enrichment (6-mer frequency, TF over GST control)
ELK3
  binding signal: 1.94 fold enrichment (6-mer frequency, TF over GST control)
FEV
  binding signal: 1.83 fold enrichment (6-mer frequency, TF over GST control)
ETV5
  binding signal: 1.94 fold enrichment (6-mer frequency, TF over GST control)
HSF1
  binding signal: 1.01 fold enrichment (6-mer frequency, TF over GST control)
SPIC
  binding signal: 1.69 fold enrichment (6-mer frequency, TF over GST control)
ELF4
  binding signal: 1.61 fold enrichment (6-mer frequency, TF over GST control)
ELK4
  binding signal: 1.5 fold enrichment (6-mer frequency, TF over GST control)
ETV2
  binding signal: 1.75 fold enrichment (6-mer frequency, TF over GST control)
ELF3
  binding signal: 1.89 fold enrichment (6-mer frequency, TF over GST control)
ETV1
  binding signal: 1.85 fold enrichment (6-mer frequency, TF over GST control)
